Values joined by “and” are separate entries in the source; they are usually repeats but may differ in a detail not shown here. Identical values can stand only once. Records with an inconclusive call do not appear. Entries that show only a call come without a potency. A number with no mark means an inactive call. Active and inactive are the calls of the source. Calls come from the whole dose curve; as a rule, active = well fitted curve in the direction sought with a large enough effect; inconclusive = small, poorly fitted or top-dose-only effect, or another doubt; inactive = no such curve, though single readings can be large; an effect the other way counts as inactive or inconclusive. Square brackets hold non-standard residues; d marks the D form. Peptide text beside a SMILES is read from it. ξ: configuration not given here. ξPhe(βξ-Me) = CC(c1ccccc1)C(N)C(=O)O; GABA = NCCCC(=O)O
Experiments:
[1] = biological target: Cellular tumor antigen p53 (Homo sapiens) (UniProt P04637); experiment: Primary qHTS for small molecule compounds that upregulate eGFP-tagged delta133p53alpha (in N-terminal) cells. (AID 2060322); conditions: NCI-H358 eGFP-delta133p53alpha fluorescence, 24 h; activation: stronger effect = higher value; note: nearly all actives have a fitted effect of over 75% in size; note: potency is the fitted concentration of half-maximal effect;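 for activation: cells pre-induced with doxycycline then dosed without doxycycline; series mostly up to about 56 µM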
Cellular tumor antigen p53 (Homo sapiens), sequence (P04637 whole entry, looked up): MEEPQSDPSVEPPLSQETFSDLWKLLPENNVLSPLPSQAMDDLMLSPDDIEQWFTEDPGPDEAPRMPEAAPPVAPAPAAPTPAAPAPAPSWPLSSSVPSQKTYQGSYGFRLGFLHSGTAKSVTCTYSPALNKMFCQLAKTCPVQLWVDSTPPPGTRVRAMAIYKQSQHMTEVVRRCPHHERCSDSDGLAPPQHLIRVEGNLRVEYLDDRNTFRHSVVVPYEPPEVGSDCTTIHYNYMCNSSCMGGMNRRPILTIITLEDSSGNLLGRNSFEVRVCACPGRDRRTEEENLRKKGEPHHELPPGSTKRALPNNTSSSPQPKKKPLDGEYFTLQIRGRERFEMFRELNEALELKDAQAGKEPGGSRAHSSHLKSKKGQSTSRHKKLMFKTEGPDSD
Procedure, shortened: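 NCI-H358 cells pre-induced 24 h with 10 ng/ml doxycycline for eGFP-delta133p53alpha, plated dox-free and exposed 24 h at 37C to titrated compounds. Fixed, Hoechst-stained; gated GFP peak intensity by laser scanning cytometry, normalized to DMSO (0%) and 57.5 uM 5-azacytidine (100%).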

[2] = biological target: Aldehyde dehydrogenase, mitochondrial (Homo sapiens) (UniProt P05091); experiment: qHTS for Inhibitors of the Aldehyde Dehydrogenase Family (ALDH2) Primary screen (AID 2061308); note: nearly all actives have a fitted effect of over 55% in size
[3] = biological target: Retinaldehyde dehydrogenase 3 (Homo sapiens) (UniProt P47895); experiment: qHTS for Inhibitors of the Aldehyde Dehydrogenase Family (ALDH1A3) Primary screen (AID 2061315)

Q: How did the activation [1] turn out when `Nc1ccc(S(=O)(=O)Nc2nccs2)cc1` was run?
A: 18.4% and 0.333%

Q: What about the Potency [2] of the same compound?
A: inactive

Q: And the Potency [3]?
A: inactive

Q: Which results are given for `CC(=O)O[C@@H]1C2=C(O)C(=O)[C@](C)(OC(C)=O)C(=O)C2=CO[C@@]12O[C@@H](C)CC[C@H]2OC(C)=O`?
A: activation [1]: -18.3%; Potency [2]: inactive; Potency [3]: inactive

Q: For `COc1cc(O)cc(C)c1C(=O)O[C@H]1[C@@H](O)[C@@H](n2ccc(=O)[nH]c2=O)O[C@@H]1CO`, which activation [1] is on record?
A: -9.16%

Q: What about the Potency [2] of the same compound?
A: inactive

Q: What about the Potency [3] of the same compound?
A: inactive

Q: With `CC1(C(=O)O)CCCC2(C)C3=CCC4CC3(CCC12)CC4CO` (stereo unspecified) as the compound, how does the activation [1] read?
A: 3.82%

Q: And the Potency [2]?
A: inactive

Q: And the Potency [3]?
A: inactive

Q: What does the source list for `CN(C)CC1CCOC1(c1ccccc1)c1ccccc1` (stereo unspecified)?
A: activation [1]: -7%; Potency [2]: inactive; Potency [3]: inactive

Q: For `COC(=O)c1cc(OC)c(O[C@@H]2O[C@@H](C)[C@H](O)[C@@H](O)[C@H]2O)c(OC)c1`, which activation [1] is on record?
A: 1.53%

Q: And the Potency [2]?
A: inactive

Q: And the Potency [3]?
A: inactive

Q: `C[C@@H](Oc1cc(-n2cnc3ccc(OC4CCN(C)CC4)cc32)sc1C(N)=O)c1ccccc1C(F)(F)F` was tested. Which Potency [1] did it give?
A: 4.78 µM (active)

Q: And the Potency [2]?
A: inactive

Q: What about the Potency [3] of the same compound?
A: inactive

Q: For `CC(=O)OC(C)(C)/C=C/C(=O)[C@](C)(O)C1[C@H](O)C[C@@]2(C)[C@@H]3CC=C4[C@@H](C[C@H](O[C@@H]5O[C@H](CO)[C@@H](O)[C@H](O)[C@H]5O)C(=O)C4(C)C)[C@]3(C)C(=O)C[C@]12C` (stereo partly specified), which activation [1] is on record?
A: -10.7%

Q: And the Potency [2]?
A: inactive

Q: And the Potency [3]?
A: inactive

Q: `CCOc1ccc(S(=O)(=O)N2CCCCCC2)c2ccccc12` was tested. Which activation [1] did it give?
A: -13.7%

Q: And the Potency [2]?
A: inactive

Q: And the Potency [3]?
A: inactive

Q: With `C[C@H](NC(c1cccc2[nH]c(=O)c(=O)[nH]c12)P(=O)(O)O)c1ccc(Br)cc1` (stereo partly specified) as the compound, how does the activation [1] read?
A: -12.3%

Q: And the Potency [2]?
A: inactive

Q: And the Potency [3]?
A: inactive

Q: For `C=C1C[C@@]23CCC4[C@@](C)(CCC[C@@]4(C)C(=O)OC)C2CC[C@@H]1C3` (stereo partly specified), which activation [1] is on record?
A: -32.8%

Q: And the Potency [2]?
A: inactive

Q: And the Potency [3]?
A: inactive

Q: What does the source list for `Fc1ccc(N2CCCCC2)c(NC(=S)c2ccncc2)c1`?
A: activation [1]: -8.04%; Potency [2]: inactive; Potency [3]: inactive

Q: Which results are given for `Cc1cc2c(cc1N1C(=O)c3cccc4c(CCCO)ccc(c34)C1=O)n(C)c(=O)n2C`?
A: activation [1]: 5%; Potency [2]: inactive; Potency [3]: inactive

Q: With `CC1(C)CC[C@]2(C(=O)O[C@@H]3O[C@H](CO)[C@@H](O)[C@H](O)[C@H]3O)CC[C@]3(C)C(=CCC4[C@@]5(C)C[C@H](O)[C@H](O[C@@H]6OC[C@@H](O)[C@H](O)[C@H]6O)[C@@](C)(CO)C5CC[C@]43C)C2C1` (stereo partly specified) as the compound, how does the activation [1] read?
A: 11.6%

Q: What about the Potency [2] of the same compound?
A: inactive

Q: What about the Potency [3] of the same compound?
A: inactive

Q: Which activation [1] does the source give for `CCC(C)C(=O)OC1CC(C)C=C2C=CC(C)C(CCC(O)CC(O)CC(=O)O)C21` (stereo unspecified) here?
A: -1.53%

Q: What about the Potency [2] of the same compound?
A: inactive

Q: And the Potency [3]?
A: inactive

Q: What does the source list for `CC(C)CC1NC(=O)C(C(C)c2ccccc2)NC(=O)C(C(C)C)NC(=O)C(C)NC(=O)CCCNC(=O)C(Cc2c[nH]c3ccccc23)NC(=O)C(C)NC1=O` (stereo not drawn) (cyclo([GABA]AV[ξPhe(βξ-Me)]LAW); configuration not given here)?
A: activation [1]: 8.4%; Potency [2]: inactive; Potency [3]: inactive

Q: What does the source list for `COc1cc2c(cc1OC)CN(C(=O)[C@@H](NCc1ccncc1)C(C)(C)C)CC2`?
A: activation [1]: 5.25%; Potency [2]: inactive; Potency [3]: inactive

Q: Which results are given for `CC1=C2C(=O)C=C(CO)C2[C@H]2OC(=O)[C@H](C)[C@@H]2[C@@H](OC(=O)Cc2ccc(O)cc2)C1` (stereo partly specified)?
A: activation [1]: -11.6%; Potency [2]: inactive; Potency [3]: inactive

Q: How did the activation [1] turn out when `CC1CCC(=O)CC(O)C(O)CC(=O)O1` (stereo unspecified) was run?
A: 10.7%

Q: What about the Potency [2] of the same compound?
A: inactive

Q: And the Potency [3]?
A: inactive

Q: With `CCC1CC2C(C)=CC3CCCCC3C2(C)C2(OC(=O)C(C)(O)OC2=O)O1` (stereo unspecified) as the compound, how does the activation [1] read?
A: -16%

Q: What about the Potency [2] of the same compound?
A: inactive

Q: And the Potency [3]?
A: inactive

Q: How did the activation [1] turn out when `CC1C/C=C/C=C\CCCCC(O)C/C=C/C(=O)O1` (stereo unspecified) was run?
A: -17.9%

Q: And the Potency [2]?
A: inactive

Q: What about the Potency [3] of the same compound?
A: inactive

Q: Which activation [1] does the source give for `CC1(C(=O)O)CCCC2(C)C3CCC4CC3(CCC12)CC4=O` (stereo unspecified) here?
A: 16.1%

Q: What about the Potency [2] of the same compound?
A: inactive

Q: What about the Potency [3] of the same compound?
A: inactive

Q: What does the source list for `NC(=O)[C@H]1CCCCc2c1[nH]c1ccc(Cl)cc21`?
A: activation [1]: 15%; Potency [2]: inactive; Potency [3]: inactive

Q: Which results are given for `O=C1CCC(c2ccccc2)(C2CCN(Cc3ccc(I)cc3)CC2)C(=O)N1` (stereo unspecified)?
A: activation [1]: 4.33%; Potency [2]: inactive; Potency [3]: inactive

Q: What does the source list for `CNc1nc(Nc2cn(C(C)(C)C#N)nc2C)ncc1C(F)(F)F`?
A: activation [1]: -23.2%; Potency [2]: inactive; Potency [3]: inactive

Q: Which results are given for `C=CC1(C)C=C2C(=O)CC3C(C)(C)CCCC3(C(=O)O)C2(O)CC1` (stereo unspecified)?
A: activation [1]: -15.3%; Potency [2]: inactive; Potency [3]: inactive

Q: Which results are given for `Cc1ccc([C@@H]2CC=C(C(=O)O)[C@H](c3ccc(C(C)(C)C)cc3)N2S(=O)(=O)c2ccc(C)cc2)cc1`?
A: activation [1]: -26.3%; Potency [2]: inactive; Potency [3]: inactive
